Shown are actives, neighbours in structure and some others; about 3.1% of the full set was active somewhere.
EP2 mod = EP2 receptor (human) modulation; P43116; EP2-expressing cells, cAMP HTRF FRET, PGE2 co-stimulation; induction, % at 25 µM; 260,000 compounds, 0.83% hits;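 active means compounds whose cAMP rise, as percent of the full-agonist control response, exceeds 60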;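 further: rat C6 glioma line stably carrying human EP2 under a CMV promoter; the protocol text gives 20 µM as final concentration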
Target sequence (P43116 whole entry, looked up): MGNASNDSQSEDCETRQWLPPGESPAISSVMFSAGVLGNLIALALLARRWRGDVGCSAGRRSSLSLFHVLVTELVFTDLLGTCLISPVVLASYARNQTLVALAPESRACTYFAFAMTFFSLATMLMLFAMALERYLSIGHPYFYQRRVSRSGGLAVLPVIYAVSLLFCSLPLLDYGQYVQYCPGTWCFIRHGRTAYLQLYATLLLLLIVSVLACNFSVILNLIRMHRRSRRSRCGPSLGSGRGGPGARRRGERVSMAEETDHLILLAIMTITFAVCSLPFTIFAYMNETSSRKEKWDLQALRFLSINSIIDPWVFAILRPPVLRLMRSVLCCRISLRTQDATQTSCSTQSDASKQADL
PGE2 EP2 inh = blocks the human prostaglandin E2 receptor EP2. C6 glioma cells expressing human EP2, cAMP TR-FRET; cells stimulated with saturating PGE2. inhibition, % at 25 µM. 260,000 compounds, 0.52% hits. AID 1422;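 active means percent inhibition above 40 after rounding to a whole number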;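 further: rat C6 glioma host cells with rolipram phosphodiesterase inhibitor present; the protocol text gives 20 µM as final concentration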
Cl transport mod = KCC2 (human) Cl- transport modulation. KCC2 cells, thallium flux FluoZin-2 fluorescence. B-score of Tl+ flux slope (higher = more flux/activation; lower = inhibition) at 10 µM. Q9H2X9. 190,000 compounds, 2.2% hits. AID 1456;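 active means thallium flux slope and its plate-corrected score both differing from the plate sample mean at a set confidence after two filtering rounds, in either direction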;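 further: slope of fluorescence scaled to starting intensity during 10 to 20 s after thallium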
S1P3 antagonist = S1P3 (human) receptor antagonism; inhibition, % at 4.98 µM; CHO S1P3 NFAT-BLA reporter, FRET fluorescence, antagonist mode; AID 485; Q99500; 170,000 compounds, 0.27% hits;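 active means inhibition above the plate cutoff, the mean inhibition of test wells on that plate plus 3 SD, cut at about 28% in these data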;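 further: cells challenged with S1P at its EC80 of 0.8 µM; blue over green emission ratio from cleaved BLA substrate after 4 h stimulation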
EP2 confirm = human EP2 receptor cAMP induction, negative in counter-screens; shares compounds with EP2 mod; C6 glioma EP2 cells, cAMP HTRF induction; plus low (about EC15) PGE2 agonist; calls only at 20 µM (by protocol); 1,300 compounds, 47% hits;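 active means cAMP induction above 50% in the main assay while under 30% in all four parallel counter assays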;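 further: rat C6 glioma cells stably expressing human EP2 receptor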
Hits are given with their value; – = inactive; · = no result shown; + = active, no number.

SMILES | EP2 mod | PGE2 EP2 inh | Cl transport mod | S1P3 antagonist | EP2 confirm
Cc1ccc2nc(Nc3ccc4[nH]c(=O)[nH]c4c3)c(-n3nc(C)cc3C)nc2c1 | 85.8 | – | – | – | –
Cc1cccc2cc(CN(Cc3nnnn3CCc3ccccc3)C3CCCCC3)c(=O)[nH]c12 | – | – | · | · | ·
O=C(CCSc1nc(-c2ccco2)cc(C(F)(F)F)n1)NCc1ccccc1 | – | – | · | · | ·
COc1ccc(C2CCN(CC(=O)Nc3nccs3)CC2)cc1 | – | – | · | · | ·
CCOC(=O)CSc1nnc2n(C3CCCCC3)c(=O)c3c4c(sc3n12)CCCC4 | 66 | – | – | · | –
CC(C)CCn1c(=O)c2ccccc2c2ccccc2c1=O | 82.8 | – | · | · | +
CC(=O)c1cc(C#N)c(SCc2ccccc2)nc1C | 72 | – | – | · | +
CCCn1nnc(NC(=O)c2cccc(Cl)c2)n1 | – | – | – | · | ·
O=C1ON=C(c2ccccc2)/C1=C\c1ccco1 | – | – | – | – | ·
Cc1ccc(C(=O)c2coc3ccc(OCC(=O)O)cc23)cc1 | 69 | – | – | – | +
O=C(O)c1cc(-c2ccc(-c3ccc(-c4cc(C(=O)O)c5cc(Cl)ccc5n4)cc3)cc2)nc2ccc(Cl)cc12 | – | – | · | · | ·
C=CCc1cc(C=O)cc(OCC)c1OCc1ccc(Cl)cc1 | 86.8 | – | – | – | +
COc1ccc(-n2c(=S)[nH]c3c(oc4ccccc43)c2=O)cc1 | 68.0 | – | – | – | –
COc1ccc(-c2ccc(=O)n(CC3CCN(C(=O)C4CCC4)CC3)n2)cc1OC | – | · | · | · | ·
O=C(O)COc1ccc2oc3ccccc3c2c1 | – | – | – | – | ·
CCCc1cc(C(=O)OC)c(NC(=O)c2cc(C)on2)s1 | – | – | – | · | +
CCOc1ccc(CN2CCc3c(nc(N4CCC(C)CC4)[nH]c3=O)C2)cc1 | – | · | · | · | ·
Cc1sc2nc(C)n(C3CCN(CC(=O)NC4CCCC4)CC3)c(=O)c2c1C | – | – | · | · | ·
CCOC(=O)N1C2=NC(C(=O)OC)=C(C(=O)OC)[C@@H]3N(Cc4ccccc4)c4ccccc4[C@]23C[C@H]1C(=O)OC | · | – | · | · | ·
O=C(c1cc(Cl)ccc1Cl)N1CCCC1 | – | – | · | · | ·
CC1C(c2ccccc2)N(C)C(c2ccccc2)C(C)C1(O)C#Cc1ccccc1 (configuration not stated) | 66 | – | – | – | +
Cc1ccc2nc(-c3ccccn3)c(Nc3ccccc3C)n2c1 | 67 | – | – | – | –
c1ccc(-c2cnc(CSc3nnc4ccccn34)o2)cc1 | – | – | – | – | ·
C=CCc1cc(C=O)cc(OC)c1OCc1ccc(Cl)cc1 | 83.1 | – | – | · | +
Cc1cc(C(=O)NCC(c2ccco2)N(C)C)no1 (configuration not stated) | 71 | – | – | · | –
SMILES | EP2 mod | PGE2 EP2 inh | Cl transport mod | S1P3 antagonist | EP2 confirm
COc1ccc2c(C)cc(SCC(=O)Nc3ncc(Cl)cc3Cl)nc2c1 | 68 | – | – | – | –
O=c1c2ccccc2c(-c2ccccc2)nn1-c1ccc(Cl)c(Cl)c1 | 70.4 | – | – | · | –
CCCNC(=O)C(=O)NCCC1=CCCCC1 | – | – | – | · | ·
O=C(Nc1nc(-c2cccs2)c(-c2ccccc2)s1)c1ccco1 | 73 | – | · | – | +
c1ccc(-c2csc3ncnc(N4CCc5ccccc5C4)c23)cc1 | 72 | – | – | – | +
COc1ccc(C(O)CN2CCC(O)(c3ccccc3C)CC2)cc1 (configuration not stated) | – | – | · | · | ·
CSc1ccccc1NC(=O)CN(C)Cc1cccc(Cl)c1 | 66 | – | – | – | +
COc1ccc(N=N/C(=C\O)C(=O)c2cccs2)cc1 | 67.2 | – | – | – | –
CC(C)c1nc2ccccc2c2nn(CC(=O)NCc3ccccc3F)c(=O)n12 | – | – | · | · | ·
CS(=O)(=O)N1CCCc2cc(C(=O)CN3CCN(c4ncccn4)CC3)ccc21 | – | – | · | · | ·
CCOC(=O)c1c(NC(=O)COC(=O)Cn2cnc3ccccc32)sc2c1CCC(C)C2 (configuration not stated) | 62 | – | – | – | –
CCC(CC)c1nnc(NC(=O)COC)s1 | – | – | · | · | ·
Cc1ccc2c(c1)CC[C@H]1CC(=O)CC[C@]21C | – | – | · | · | ·
COc1cccc(-c2cc(C(F)(F)F)nc(NCc3ccco3)n2)c1 | – | – | · | · | ·
CC(C)n1c2ccccc2c2nc3ccccc3nc21 | – | – | · | – | +
Cn1c(=O)oc2cc(S(=O)(=O)NCc3ccccc3CN3CCOCC3)ccc21 | – | – | · | · | ·
CCN(CC)c1ccc(/C=C/c2nc3ccccc3s2)cc1 | – | – | · | · | ·
COC(=O)c1ccc(CSc2ncnc3c2oc2ccccc23)o1 | 66 | – | – | – | –
Cc1cccc2cc3c(nc12)SC(=NCC1CCCO1)N(Cc1ccco1)C3 (configuration not stated) | – | – | – | – | ·
CS(=O)(=O)N1CCN(c2ccccc2NC(=S)NC(=O)c2cccs2)CC1 | – | – | – | – | ·
Cc1cc(Br)c2nc3c(c(C(=O)O)c2c1)CCCCC3 | 76.9 | – | – | – | –
CC(=O)Nc1nnc(CCN2CCCCC2)s1 | 72.0 | – | – | · | –
CCN(CC)CCN1C(=O)c2cccc3cc(N)cc(c23)C1=O | – | – | – | – | –
Cc1c(S(=O)(=O)N2CCCCC2)cc(Cl)cc1S(=O)(=O)N1CCCCC1 | – | – | · | · | ·
O=C(O)/C=C/C(O)c1ccc(Cl)cc1 (configuration not stated) | 79.3 | – | · | · | –
SMILES | EP2 mod | PGE2 EP2 inh | Cl transport mod | S1P3 antagonist | EP2 confirm
C=CCC(NCc1ccccc1)c1ccc(Cl)cc1 (configuration not stated) | 71.8 | – | – | – | –
CCCCC(=O)Nc1sc2c(c1C(=O)OCC)CCC(C=O)=C2Cl | 63 | – | – | · | +
COC1(C)CC2C(CC1OC(=O)c1cc([N+](=O)[O-])cc([N+](=O)[O-])c1)C2(C)C (configuration not stated) | 72 | – | – | – | +
Cc1ccccc1NC(=O)c1cc2sccc2n1C | – | – | · | · | ·
COc1cccc(OC)c1C(=O)N1CCC(n2nnc3ccccc3c2=O)CC1 | – | · | · | · | ·
COc1ccc(OC)c(C2CC(=O)N3CN(c4ccccc4)CSC3=C2C#N)c1 (configuration not stated) | – | – | · | – | ·
CCCCCCn1c(SCCCC)nc2c1c(=O)[nH]c(=O)n2C | – | – | – | – | ·
CCN(CC)CCOC(=O)c1ccco1 | – | – | · | · | ·
CCOC(=O)c1c(NC(=O)Cn2nnc3ccccc32)sc2c1CCC(C)C2 (configuration not stated) | – | – | · | – | –
FC(F)(F)c1cccc(-c2nn[nH]n2)c1 | – | – | – | – | ·
CCN(CC)P(=O)(Nc1ccccc1Br)c1ccc(N(C)C)cc1NC(=O)c1ccco1 (configuration not stated) | 66 | – | – | – | –
CCOC(=O)C1=C(N)OC2=C(C(=O)CC(C)(C)C2)C1c1ccc(C)s1 (configuration not stated) | – | – | – | – | ·
O=C(O)c1ccc(C(=O)O)c(C(=O)Nc2ccc3c(c2)Cc2ccccc2-3)c1 | 92 | 61 | · | · | +
CCOc1ccc(C(C)=O)cc1CC(C(N)=O)C(N)=O | 69 | · | – | · | –
COC(=O)c1sc2nc(-c3ccccc3)c3c(c2c1N)CCCC3 | 73 | – | – | · | –
CCCOc1ccccc1Cn1c(=O)oc2ccc(C)cc21 | 83.9 | – | – | · | +
CCOC(=O)c1c(NC(=O)CSc2nnc(C)s2)sc2c1CCC(C)C2 (configuration not stated) | – | – | – | · | –
COc1ccc(-n2c(COc3cccc4ccccc34)nnc2SCC(=O)NCc2ccco2)cc1 | 66 | – | – | · | –
O=C(CSc1ncnc2c1oc1ccccc12)Nc1ccccc1F | 76 | – | – | – | –
